Measured values taken from PubChem BioAssay (Tox21).
Inconclusive results are not listed. Active and inactive are the calls of the source. Unless noted, calls come from the whole dose curve; as a rule, active = well fitted curve in the direction sought with a large enough effect in the repeat runs; inconclusive = weak or mixed curves; inactive = no such curve, though single readings can be large; an effect the other way counts as inactive or inconclusive.

Key:
[1] = target: Estrogen receptor beta (Homo sapiens) (UniProt Q92731); assay: qHTS assay to identify small molecule agonists of the estrogen receptor beta (ER-beta) signaling pathway (AID 1259377; active = well fitted activation curve with a large enough effect in the signal ratio in the repeat runs, not every such curve was filed as active; the % refers to the signal ratio)
Procedure, shortened: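 Read-out: beta-lactamase FRET fluorescence. Cell line: ER-beta-UAS-bla HEK293T in 2% charcoal-stripped FBS. Exposure: 16 hr at 37C. Substrate step: 2 h at room temperature.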

[2] = target: Estrogen receptor beta (Homo sapiens) (UniProt Q92731); assay: qHTS assay to identify small molecule antagonists of the estrogen receptor beta (ER-beta) signaling pathway (AID 1259378; active = well fitted inhibition curve with a large enough effect in the signal ratio in the repeat runs, not every such curve was filed as active; the % refers to the signal ratio; note: potency is the fitted concentration of half-maximal effect)
Procedure, shortened: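 ER-beta-UAS-bla HEK293T cells in 2% charcoal-stripped FBS medium treated with compound plus 1nM final 17-beta-estradiol for 16 hr at 37C. Beta-lactamase reporter read by FRET substrate fluorescence after 2 hours at room temperature.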

[3] = qHTS assay to identify small molecule agonists of the androgen receptor (AR) signaling pathway in the presence of an antagonist - cell viability counter screen (AID 1259379); note: nearly all actives have a fitted effect of over 25% in size; note: potency is the fitted concentration of half-maximal effect;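 for activity change, negative = cytotoxicity: MDA-kb2 human breast cancer cells carrying an MMTV luciferase reporter; series mostly up to about 92 µM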
Procedure, shortened: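 Seed MDA-kb2 at 3,000 cells/well; incubate 5 hr, 37C, 0% CO2. Add nilutamide to 3.0uM final, then pin compounds at 15 concentrations. Incubate 16 hr. Add CellTiter-Fluor at 15 hr, read fluorescence after 1 hr.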

[4] = qHTS assay to identify small molecule agonists of the estrogen receptor beta (ER-beta) signaling pathway - cell viability counter screen (AID 1259380); note: nearly all actives have a fitted effect of over 30% in size; note: potency is the fitted concentration of half-maximal effect
Procedure, shortened: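 CellTiter-Glo read, 30 min RT, same wells as bla assay; cells ER-beta-UAS-bla HEK293T; 16 hr compound, 37C; medium 2% charcoal-stripped FBS.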

[5] = target: Androgen receptor (Homo sapiens) (UniProt P10275); assay: qHTS assay to identify small molecule agonists of the androgen receptor (AR) signaling pathway in the presence of an antagonist (AID 1259381; calls by dose curve; note: nearly all actives have a fitted effect of over 15% in size)
Procedure, shortened: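 Test compounds at 15 concentrations were incubated for 16hr with MDA-kb2 reporter cells in presence of 3.0uM nilutamide (final). Signal: ONE-Glo luciferase luminescence.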

[6] = target: Estrogen receptor (Homo sapiens) (UniProt P03372); assay: qHTS assay to identify small molecule agonists of the estrogen receptor alpha (ER-alpha) signaling pathway in the presence of an antagonist (AID 1259383; calls by dose curve; note: top concentration of the series differs between compounds; nearly all actives have a fitted effect of over 15% in size)
Procedure, shortened: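 Stably transfected VM7Luc4E2 reporter cells, kept 5 days in charcoal-stripped serum, received ICI-182,780 at 10.0nM final before compound addition. Following 22hr incubation at 37C and 5% CO2, luciferase signal was read by luminescence.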

[7] = qHTS assay to identify small molecule agonists of the estrogen receptor alpha (ER-alpha) signaling pathway in the presence of an antagonist - cell viability counter screen (AID 1259386);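 note: cells exposed to compounds for 22 h at 37 °C before the viability read; nearly all actives have a fitted effect of over 30% in size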; note: potency is the fitted concentration of half-maximal effect; for activity change, negative = cytotoxicity: series mostly up to about 92 µM
Procedure, shortened: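 Viability counter screen using VM7Luc4E2 (full-length ER-alpha, four ERE-luciferase). The cells were treated with compounds alongside ICI-182,780 10.0nM for 22hr, and live-cell protease fluorescence was quantified with CellTiter-Fluor.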

[8] = target: Progesterone receptor (Homo sapiens) (UniProt P06401); assay: qHTS assay to identify small molecule antagonists of the progesterone receptor (PR) signaling pathway (AID 1346795; active = well fitted inhibition curve with a large enough effect in the signal ratio in the repeat runs, not every such curve was filed as active; the % refers to the signal ratio; note: potency is the fitted concentration of half-maximal effect)
Procedure, shortened: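 In HEK293T cells bearing the PR-UAS-bla reporter, compound effects on promegestone-driven (1 nM) beta-lactamase expression are assessed after 16 hr using a fluorescent FRET substrate incubated 2 hr at room temperature.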

[9] = qHTS assay to identify small molecule antagonists of the TGF-beta/Smad signaling pathway - cell viability counter screen (AID 1346824); note: nearly all actives have a fitted effect of over 50% in size
Procedure, shortened: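 SBE-bla HEK 293T cells, incubated overnight, then compound plus 0.25 ng/mL TGF-beta1 (stock added) for 5 hr at 37 C. Viability was read in the same wells by CellTiter-Glo luminescence after 30 min at room temperature.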

[10] = qHTS assay to identify small molecule agonists of the TGF-beta/Smad signaling pathway (AID 1346859; active = well fitted activation curve with a large enough effect in the signal ratio in the repeat runs, not every such curve was filed as active; the % refers to the signal ratio; note: series mostly up to about 77 µM)
Procedure, shortened: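 Each well held 4,000 SBE-bla HEK 293T cells incubated overnight before compound addition; 5 hr later the cleavable FRET substrate went on for 2 hr at room temperature, and fluorescence was read at two emissions.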

[11] = qHTS assay to identify small molecule antagonists of the estrogen receptor beta (ER-beta) signaling pathway - cell viability counter screen (AID 1259382); note: series mostly up to about 92 µM; nearly all actives have a fitted effect of over 55% in size
Procedure, shortened: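 In this multiplexed counter screen, cells were seeded at 2,000 per well in medium with 2% charcoal-stripped FBS and incubated 6 hr before compound and 1nM final E2 were added. Sixteen hours later, ATP-based luminescence reported viability.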

[12] = qHTS assay to identify small molecule agonists or antagonists of the thyroid stimulating hormone receptor (TSHR) signaling pathway - wild type cell line counter screen (AID 1259384; calls by dose curve)
Procedure, shortened: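 Wild-type Hek293 cells, 800/well, 18 h at 37C, then compound with Ro20-1724 for 30 min RT. cAMP by HTRF (cAMP-d2/anti-cAMP cryptate), 1 h RT, fluorescence read. 15 concentrations, triplicates.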

[13] = target: Thyrotropin receptor (Homo sapiens) (UniProt P16473); assay: qHTS assay to identify small molecule antagonists of the thyroid stimulating hormone receptor (TSHR) signaling pathway (AID 1259385; calls by dose curve; note: nearly all actives have a fitted effect of over 20% in size)
Procedure, shortened: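 TSHR-HEK293 cells (800/well) plated 18 h, then compounds with Ro20-1724 and TSH at 1.5 ng/mL final, 30 min at room temperature. cAMP quantified by HTRF (cAMP-d2/anti-cAMP-cryptate, 1 h); 15 concentrations in triplicate.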

[14] = target: Progesterone receptor (Homo sapiens) (UniProt P06401); assay: qHTS assay to identify small molecule agonists of the progesterone receptor (PR) signaling pathway (AID 1346784; calls by dose curve; note: nearly all actives have a fitted effect of over 30% in size)
Procedure, shortened: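 Compounds were tested for PR agonism in HEK 293T cells bearing a beta-lactamase gene under UAS control. Treatment lasted 16 hr at 37C; signal came from fluorescence of a FRET substrate.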

[15] = qHTS assay to identify small molecule antagonists of the progesterone receptor (PR) signaling pathway - cell viability counter screen (AID 1346798); note: series mostly up to about 92 µM; nearly all actives have a fitted effect of over 50% in size
Procedure, shortened: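 Following a 4 hr attachment, PR-UAS-bla HEK293T cells in charcoal-stripped FBS medium were exposed to compounds with R5020 for 16 hr; CellTiter-Glo was added and luminescence read after 30 min at room temperature.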

[16] = qHTS assay to identify small molecule agonists of the progesterone receptor (PR) signaling pathway - cell viability counter screen (AID 1346799; calls by dose curve; note: nearly all actives have a fitted effect of over 45% in size)
Procedure, shortened: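 Here, 3,000 PR-UAS-bla HEK293T cells per well were treated with compounds for 16 hr after a 6 hr preincubation at 37C and 5% CO2; cell viability is the CellTiter-Glo luminescence signal.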

[17] = qHTS assay to identify small molecule agonists of the TGF-beta/Smad signaling pathway - cell viability counter screen (AID 1346829); note: top concentration of the series differs between compounds; nearly all actives have a fitted effect of over 45% in size
Procedure, shortened: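 Luminescence from CellTiter-Glo, read after a 30 min room-temperature incubation, gives cell viability of SBE-bla HEK 293T cells treated 5 hr with compounds at 37 C.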

[18] = target: Thyrotropin-releasing hormone receptor (Homo sapiens) (UniProt P34981); assay: qHTS assay to identify small molecule antagonists of the thyrotropin-releasing hormone receptor (TRHR) signaling pathway (AID 1346877; active = well fitted inhibition curve with a large enough effect in the repeat runs, not every such curve was filed as active; note: series mostly up to about 51 µM)
Procedure, shortened: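 Following an 18 h incubation at 37 °C and a 2 h calcium dye load, TRHR-HEK293 cells were exposed to compound (5 min, room temperature) and challenged with TRH, 1 nM final.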

[19] = target: Thyrotropin-releasing hormone receptor (Homo sapiens) (UniProt P34981); assay: qHTS assay to identify small molecule agonists of the thyrotropin-releasing hormone receptor (TRHR) signaling pathway (AID 1346891; calls by dose curve; note: series mostly up to about 58 µM)
Procedure, shortened: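 Screening of agonists relied on calcium signalling in HEK293 cells expressing human TRHR: dye loading 2 h at 37 °C preceded compound addition and a 3-min fluorescence time course.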
% is set by controls: 0 for no effect and ±100 for the full control effect.

Estrogen receptor beta (Homo sapiens), sequence (Q92731 whole entry, looked up): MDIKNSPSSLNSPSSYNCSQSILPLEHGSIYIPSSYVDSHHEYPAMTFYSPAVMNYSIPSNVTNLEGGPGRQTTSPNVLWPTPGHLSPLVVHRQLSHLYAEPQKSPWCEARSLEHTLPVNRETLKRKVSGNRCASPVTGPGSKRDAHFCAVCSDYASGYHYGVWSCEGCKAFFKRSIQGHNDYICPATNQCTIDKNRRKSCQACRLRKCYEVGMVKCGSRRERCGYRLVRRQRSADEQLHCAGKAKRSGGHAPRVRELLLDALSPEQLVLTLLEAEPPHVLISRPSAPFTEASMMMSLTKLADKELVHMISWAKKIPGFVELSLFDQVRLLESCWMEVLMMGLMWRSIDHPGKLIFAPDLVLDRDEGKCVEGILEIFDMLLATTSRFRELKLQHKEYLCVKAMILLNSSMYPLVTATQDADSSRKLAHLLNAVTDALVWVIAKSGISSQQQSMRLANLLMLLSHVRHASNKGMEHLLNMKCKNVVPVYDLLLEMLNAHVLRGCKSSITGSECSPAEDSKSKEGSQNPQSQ
Thyrotropin-releasing hormone receptor (Homo sapiens), sequence (P34981 whole entry, looked up): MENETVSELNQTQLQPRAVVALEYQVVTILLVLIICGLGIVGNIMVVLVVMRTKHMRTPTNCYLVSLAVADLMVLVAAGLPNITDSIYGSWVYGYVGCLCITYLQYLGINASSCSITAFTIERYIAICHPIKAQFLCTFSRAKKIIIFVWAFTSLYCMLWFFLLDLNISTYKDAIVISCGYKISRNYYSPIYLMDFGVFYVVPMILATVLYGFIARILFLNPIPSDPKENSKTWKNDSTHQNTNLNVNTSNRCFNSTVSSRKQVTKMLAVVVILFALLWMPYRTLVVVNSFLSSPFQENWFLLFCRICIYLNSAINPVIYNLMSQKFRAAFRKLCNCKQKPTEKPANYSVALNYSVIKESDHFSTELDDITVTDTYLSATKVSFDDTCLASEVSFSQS
Estrogen receptor (Homo sapiens), sequence (P03372 whole entry, looked up): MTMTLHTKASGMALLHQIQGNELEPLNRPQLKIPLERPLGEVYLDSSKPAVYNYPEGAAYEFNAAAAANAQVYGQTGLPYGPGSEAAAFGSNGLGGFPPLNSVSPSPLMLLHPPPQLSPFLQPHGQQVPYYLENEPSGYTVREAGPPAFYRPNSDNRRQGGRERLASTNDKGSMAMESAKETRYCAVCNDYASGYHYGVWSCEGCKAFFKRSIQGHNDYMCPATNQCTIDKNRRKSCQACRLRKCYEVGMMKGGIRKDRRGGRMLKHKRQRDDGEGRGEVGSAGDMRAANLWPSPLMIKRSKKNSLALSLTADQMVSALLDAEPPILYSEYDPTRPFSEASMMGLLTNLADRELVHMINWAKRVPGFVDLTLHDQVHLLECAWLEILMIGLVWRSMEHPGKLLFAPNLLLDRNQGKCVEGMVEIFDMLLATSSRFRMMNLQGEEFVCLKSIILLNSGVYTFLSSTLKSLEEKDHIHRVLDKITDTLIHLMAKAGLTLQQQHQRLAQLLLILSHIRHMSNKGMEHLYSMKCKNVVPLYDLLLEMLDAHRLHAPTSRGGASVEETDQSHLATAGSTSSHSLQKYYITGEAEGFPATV
Progesterone receptor (Homo sapiens), sequence (P06401 whole entry, looked up): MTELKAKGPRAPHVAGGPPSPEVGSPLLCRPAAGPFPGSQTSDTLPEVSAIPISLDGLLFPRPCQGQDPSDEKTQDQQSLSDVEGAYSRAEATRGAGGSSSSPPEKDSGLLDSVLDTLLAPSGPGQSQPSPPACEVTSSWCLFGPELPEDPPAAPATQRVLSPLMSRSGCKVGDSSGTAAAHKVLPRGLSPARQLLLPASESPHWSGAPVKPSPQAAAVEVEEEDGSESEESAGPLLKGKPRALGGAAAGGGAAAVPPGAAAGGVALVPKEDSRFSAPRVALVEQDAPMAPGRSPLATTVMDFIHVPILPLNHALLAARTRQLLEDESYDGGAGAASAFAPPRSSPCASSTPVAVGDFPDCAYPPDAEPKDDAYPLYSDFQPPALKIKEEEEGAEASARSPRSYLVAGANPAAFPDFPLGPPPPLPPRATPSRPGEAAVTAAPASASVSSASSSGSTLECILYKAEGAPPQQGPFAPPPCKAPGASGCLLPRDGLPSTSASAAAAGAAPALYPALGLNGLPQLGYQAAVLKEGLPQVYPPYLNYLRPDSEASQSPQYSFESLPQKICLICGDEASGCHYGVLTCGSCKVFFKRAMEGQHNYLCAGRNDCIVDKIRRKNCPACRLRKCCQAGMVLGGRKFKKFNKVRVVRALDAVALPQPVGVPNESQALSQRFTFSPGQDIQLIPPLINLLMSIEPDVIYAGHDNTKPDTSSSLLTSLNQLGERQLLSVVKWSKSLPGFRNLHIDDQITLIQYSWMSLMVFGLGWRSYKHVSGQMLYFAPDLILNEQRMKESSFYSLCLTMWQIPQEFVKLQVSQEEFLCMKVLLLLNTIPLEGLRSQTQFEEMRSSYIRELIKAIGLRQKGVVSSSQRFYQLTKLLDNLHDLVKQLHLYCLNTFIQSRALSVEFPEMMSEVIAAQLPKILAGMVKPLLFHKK
Androgen receptor (Homo sapiens), sequence (P10275 whole entry, looked up): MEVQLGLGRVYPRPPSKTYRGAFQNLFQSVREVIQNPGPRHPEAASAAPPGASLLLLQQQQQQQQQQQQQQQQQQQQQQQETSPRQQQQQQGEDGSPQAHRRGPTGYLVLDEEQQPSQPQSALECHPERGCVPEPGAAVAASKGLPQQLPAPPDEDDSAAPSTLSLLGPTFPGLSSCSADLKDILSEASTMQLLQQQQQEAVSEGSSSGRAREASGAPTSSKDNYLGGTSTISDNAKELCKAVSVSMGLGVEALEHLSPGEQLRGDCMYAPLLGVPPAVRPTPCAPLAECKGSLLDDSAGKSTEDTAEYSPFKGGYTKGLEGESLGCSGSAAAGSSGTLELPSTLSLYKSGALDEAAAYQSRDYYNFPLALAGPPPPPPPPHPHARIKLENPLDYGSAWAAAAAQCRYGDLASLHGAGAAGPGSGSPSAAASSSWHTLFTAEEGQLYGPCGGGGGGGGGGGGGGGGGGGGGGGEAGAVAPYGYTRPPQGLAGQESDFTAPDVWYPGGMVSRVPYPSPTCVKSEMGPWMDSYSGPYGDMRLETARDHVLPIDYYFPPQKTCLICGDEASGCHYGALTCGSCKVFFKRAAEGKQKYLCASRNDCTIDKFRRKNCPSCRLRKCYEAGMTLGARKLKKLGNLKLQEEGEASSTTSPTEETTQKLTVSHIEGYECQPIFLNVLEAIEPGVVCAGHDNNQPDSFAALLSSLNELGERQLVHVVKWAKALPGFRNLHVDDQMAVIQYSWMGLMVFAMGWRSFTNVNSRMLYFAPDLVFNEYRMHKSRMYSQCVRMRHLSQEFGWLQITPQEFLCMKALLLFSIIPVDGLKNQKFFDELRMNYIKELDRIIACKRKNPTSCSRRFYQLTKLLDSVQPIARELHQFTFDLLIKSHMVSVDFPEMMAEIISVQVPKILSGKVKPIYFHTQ
Thyrotropin receptor (Homo sapiens), sequence (P16473 whole entry, looked up): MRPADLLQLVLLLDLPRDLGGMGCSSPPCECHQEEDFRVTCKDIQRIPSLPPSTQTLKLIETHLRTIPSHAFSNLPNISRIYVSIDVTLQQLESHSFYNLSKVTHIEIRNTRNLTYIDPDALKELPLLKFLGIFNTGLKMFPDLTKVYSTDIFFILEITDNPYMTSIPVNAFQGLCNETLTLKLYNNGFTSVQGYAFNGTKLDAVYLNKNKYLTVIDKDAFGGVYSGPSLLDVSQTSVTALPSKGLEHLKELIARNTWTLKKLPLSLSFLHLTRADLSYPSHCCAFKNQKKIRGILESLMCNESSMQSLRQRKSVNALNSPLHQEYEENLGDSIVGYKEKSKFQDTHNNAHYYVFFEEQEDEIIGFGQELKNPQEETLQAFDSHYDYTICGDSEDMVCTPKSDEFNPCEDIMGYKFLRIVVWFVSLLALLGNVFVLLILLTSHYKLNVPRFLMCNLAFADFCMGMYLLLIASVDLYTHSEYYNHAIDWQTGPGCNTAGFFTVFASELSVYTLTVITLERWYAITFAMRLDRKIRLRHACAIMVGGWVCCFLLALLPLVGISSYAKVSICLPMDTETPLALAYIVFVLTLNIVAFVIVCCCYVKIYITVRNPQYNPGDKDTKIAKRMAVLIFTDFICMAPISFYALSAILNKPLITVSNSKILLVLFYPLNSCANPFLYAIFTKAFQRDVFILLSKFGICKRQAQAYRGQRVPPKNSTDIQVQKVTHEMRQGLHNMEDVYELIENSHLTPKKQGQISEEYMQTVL

CC(C)(c1cc(Br)c(OCCO)c(Br)c1)c1cc(Br)c(OCCO)c(Br)c1
active: Potency [2] 4.75 µM | Potency [3] 47.5 µM | Potency [4] 42.3 µM | Potency [7] 53.3 µM | Potency [8] 5.33 µM
inactive: Potency [1] | Potency [5] | Potency [6] | Potency [9] | Potency [10]

CC(C)=CCCC(C)CCOC(=O)C(C)C (configuration not stated)
inactive: Potency [1] | Potency [2] | Potency [3] | Potency [4] | Potency [11] | Potency [6] | outcome [12] | Potency [13] | Potency [7] | outcome [14] | Potency [8] | Potency [15] | Potency [16] | Potency [9] | Potency [17] | Potency [10] | Potency [18] | Potency [19]

Cc1ccc(-n2[nH]c(C)c(N=Nc3cccc(-c4cccc(C(=O)O)c4)c3O)c2=O)cc1C
active: Potency [2] 8.41 µM | Potency [3] 29.8 µM | Potency [4] 26.6 µM | Potency [7] 29.8 µM | Potency [8] 18.8 µM
inactive: Potency [1] | Potency [5] | outcome [12] | Potency [13] | outcome [14] | Potency [9] | Potency [17] | Potency [10] | Potency [18] | Potency [19]

O=S(O)O
inactive: activation [1] -0.957% [at 19 µM] | activity, negative = inhibition [2] 1.38% [at 19 µM] | activity change, negative = cytotoxicity [3] 1.09% [at 19 µM] | activity change, negative = cytotoxicity [4] -0.0055% [at 19 µM] | activity change, negative = cytotoxicity [11] 4.33% [at 19 µM] | activation [6] -0.842% [at 19 µM] | cAMP activity change [12] -1.65% [at 18.9 µM] | activity change, negative = cytotoxicity [7] 0.0003% [at 19 µM] | activity change, negative = cytotoxicity [15] -0.356% [at 18.9 µM] | activity change, negative = cytotoxicity [16] -3.11% [at 19 µM] | viability change, negative = cytotoxic [9] 0.444% [at 15.8 µM] | activity change, negative = cytotoxicity [17] -1.2% [at 15.8 µM] | activation [10] -2.31% [at 15.8 µM] | activation [19] 0.0945% [at 11.8 µM]
